Test results taken from PubChem BioAssay (NCATS).
Inconclusive results are not listed. Calls of active or inactive are those of the source. Calls follow the shape of the dose curve; as a rule, active = well fitted curve in the direction sought with a large enough effect; inconclusive = small, poorly fitted or top-dose-only effect, or another doubt; inactive = no such curve, though single readings can be large; an effect the other way counts as inactive or inconclusive.

Tests used:
[1] = HEK293 12hr Apoptosis Induction qHTS against the NCATS CANVASS Library (AID 1347361); settings: HEK293 caspase-3/7 Caspase-Glo luminescence; series mostly up to 46.1 µM
In short: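 Read-out: Caspase-Glo 3/7 luminescence (DEVD substrate), 15 min RT. Preceded by 12 h compound exposure of HEK293, 500 cells/well, 11-pt qHTS titration; doxorubicin titration as control.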

[2] = test system: NAD(P)H diaphorase (Clostridium kluyveri); test: Diaphorse counterscreen qHTS: Assay Interference Panel against the NCATS CANVASS Library (AID 1347362); settings: Diaphorase enzyme, resazurin to resorufin fluorescence; series mostly up to 57.5 µM
In short: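 Counterscreen for coupling-enzyme interference: resorufin fluorescence from resazurin/NADH turnover, read after 5 min at room temperature. Compounds were tested over an 11-point series after 15 min dark preincubation with diaphorase in PBS-Tween.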

[3] = biological target: Luciferin 4-monooxygenase (Photinus pyralis) (UniProt P08659); test: Firefly luciferase counterscreen qHTS: Assay Interference Panel against the NCATS CANVASS Library (AID 1347363); settings: purified firefly luciferase, luminescence inhibition, 5 min; series mostly up to 57.5 µM
Luciferin 4-monooxygenase (Photinus pyralis), sequence (P08659 whole entry, looked up): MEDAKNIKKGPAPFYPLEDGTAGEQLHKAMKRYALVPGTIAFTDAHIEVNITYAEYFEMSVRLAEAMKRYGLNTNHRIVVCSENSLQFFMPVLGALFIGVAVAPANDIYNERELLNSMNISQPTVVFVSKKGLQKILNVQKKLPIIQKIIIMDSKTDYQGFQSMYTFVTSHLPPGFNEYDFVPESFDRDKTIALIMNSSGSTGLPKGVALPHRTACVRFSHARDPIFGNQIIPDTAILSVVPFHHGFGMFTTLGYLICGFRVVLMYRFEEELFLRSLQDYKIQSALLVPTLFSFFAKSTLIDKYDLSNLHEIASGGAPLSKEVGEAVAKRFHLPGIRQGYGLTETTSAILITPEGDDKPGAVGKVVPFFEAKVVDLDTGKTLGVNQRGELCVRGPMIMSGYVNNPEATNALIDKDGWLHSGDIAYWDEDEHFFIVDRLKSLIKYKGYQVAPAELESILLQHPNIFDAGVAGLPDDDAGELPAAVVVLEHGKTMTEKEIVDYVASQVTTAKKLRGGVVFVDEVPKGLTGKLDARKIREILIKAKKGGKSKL
In short: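 Luminescence inhibition readout: compounds (11-point qHTS) sat 15 min at room temperature with substrate mix (0.013 mM luciferin and ATP), then firefly luciferase was added and signal read 5 min later.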

[4] = KB-8-5-11 Cancer Cell Toxicity qHTS against the NCATS CANVASS Library (AID 1347364); settings: KB-8-5-11 MDR cells viability, CellTiter-Glo, 72 h; at 46.1 µM (top of the series); also: nearly all actives have a fitted effect of over 75% in size
In short: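 KB-8-5-11 cells, 500/well in DMEM + 10% FBS, given compounds in an 11-point series. Incubated 72 h at 37 °C. Viability by CellTiter-Glo luminescence. Confirmation also run with 1 uM tariquidar.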

[5] = KB-3-1 Cancer Cell Toxicity qHTS against the NCATS CANVASS Library (AID 1347366); settings: KB-3-1 viability, CellTiter-Glo luminescence, 72 h; at 46.1 µM (top of the series); also: nearly all actives have a fitted effect of over 75% in size
In short: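 KB-3-1 cells (500 cells/well) in DMEM + 10% FBS were treated with compounds for 72 hr at 37C, 5% CO2. Viability was read as CellTiter-Glo luminescence after 10 minutes at room temperature.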

[6] = qHTS for ATAD5 Agonist screened against the NCATS CANVASS Library (AID 1347367); settings: HEK293T ATAD5-luciferase reporter, luminescence, 16 h; series mostly up to 46.1 µM;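 also: luciferase reporter driven by ATAD5 which rises upon DNA damage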
In short: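 HEK293T cells stably carrying an ATAD5-controlled luciferase reporter (2000 cells/well) attached for 5 hr, then received compounds in an 11-point series for 16hr at 37C. Luminescence was read after a 30 min room-temperature reagent step.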

[7] = MCF7 Cancer Cell Toxicity qHTS against the NCATS CANVASS Library (AID 1347369); settings: MCF7 viability, ATP luminescence (CellTiter-Glo), 72 h; at 46 µM (top of the series)
In short: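 MCF7, 500 cells/well; cpds 11-pt qHTS; 72 hr, 37C/5% CO2; CellTiterGlo ATP luminescence.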

[8] = qHTS for ATAD5 Antagonist screened against the NCATS CANVASS Library (AID 1347370); settings: HEK293T-ATAD5-luc, 5-FUrd stimulated, luminescence, 16 h; series mostly up to 46.1 µM;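 also: HEK293T cells carrying an ATAD5 luciferase reporter co-treated with 10 µM 5-fluorouridine; nearly all actives have a fitted effect of over 65% in size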
In short: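 HEK293T cells with stably integrated ATAD5-luciferase reporter, 2000/well, 5 h attachment; compounds plus 10 µM 5-fluorouridine, 16 h at 37 °C. Luciferase luminescence read, with CellTiter-Fluor viability read first.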

[9] = J3T Cancer Cell Toxicity qHTS against the NCATS CANVASS Library (AID 1347371); settings: J3T dog glioma viability, ATP luminescence, 72 h; series mostly up to 46.1 µM;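 also: J3T is a canine glioma cancer cell line seeded at 500 cells per well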
In short: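 J3T dog glioma cells, 500 per well, treated 72 h at 37C with compounds (11-point qHTS); viability from ATP content by CellTiterGlo luminescence; bortezomib titration as control.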

[10] = biological target: Nuclear receptor subfamily 1 group I member 3 (Homo sapiens) (UniProt Q14994); test: qHTS for Constitutive Androstane Receptor (CAR) Antagonist screened against the NCATS CANVASS Library (AID 1347372); settings: HepG2-hCAR-CYP2B6 luciferase, CITCO-stimulated antagonist mode; series mostly up to 46.1 µM;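 also: cells stimulated with 50 nM CITCO agonist so inhibition reflects antagonism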
Nuclear receptor subfamily 1 group I member 3 (Homo sapiens), sequence (Q14994 whole entry, looked up): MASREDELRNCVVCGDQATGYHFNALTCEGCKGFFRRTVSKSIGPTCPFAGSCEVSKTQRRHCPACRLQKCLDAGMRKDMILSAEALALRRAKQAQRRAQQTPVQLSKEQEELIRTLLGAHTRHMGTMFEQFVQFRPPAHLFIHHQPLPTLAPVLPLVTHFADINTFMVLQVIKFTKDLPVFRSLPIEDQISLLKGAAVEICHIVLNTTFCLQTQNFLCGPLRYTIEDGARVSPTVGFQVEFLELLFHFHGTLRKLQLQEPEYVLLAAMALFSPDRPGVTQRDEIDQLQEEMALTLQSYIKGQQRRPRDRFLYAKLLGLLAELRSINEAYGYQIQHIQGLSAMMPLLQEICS
In short: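 HepG2-CYP2B6-hCAR double-stable cells plated, 4hr attach; cpd pin-transferred; CITCO 50 nM final; 24hr 37C/5% CO2; CellTiter-Fluor 1hr (fluorescence), then ONE-Glo luminescence.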

[11] = biological target: Nuclear receptor subfamily 1 group I member 3 (Homo sapiens) (UniProt Q14994); test: qHTS for Constitutive Androstane Receptor (CAR) Agonist screened against the NCATS CANVASS Library (AID 1347373); settings: HepG2-hCAR-CYP2B6 luciferase reporter, ONE-Glo luminescence; series mostly up to 46.1 µM;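 also: every well also contained 1.5 µM PK11195 alongside the test compound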
In short: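 HepG2 cells stably carrying hCAR and a CYP2B6-2.2kb luciferase reporter, treated 24hr at 37C with compounds plus 1.5uM PK11195; activation by ONE-Glo luminescence, viability by CellTiter-Fluor.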

[12] = 10-beta competent E. coli microbial cell viability qHTS against the NCATS CANVASS Library (AID 1347376); settings: E. coli 10-beta viability, BacTiter-Glo ATP luminescence, overnight; series mostly up to 46.1 µM
In short: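 10-beta competent E. coli (0.2 OD) were exposed overnight at 37C to compounds in an 11-point series. Viability was read as ATP-dependent BacTiter-Glo luminescence after 20 min at room temperature.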

[13] = qHTS for H2AX Agonists against the NCATS CANVASS Library (AID 1347378); settings: CHO-K1 H2AX phosphorylation, HTRF TR-FRET, 3 h; series mostly up to 76.9 µM
In short: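 CHO-K1 cells were plated overnight at 37C, then exposed to compounds (concentration series, 0.76% DMSO final) for 3 hr at 37C. Lysates received Eu-cryptate anti-pH2AX (S139) and d2 anti-H2AX antibodies; after 24 hr at room temperature, TR-FRET 665/620 nm ratio was read.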

[14] = qHTS for Inflammasome Signaling Inhibitors: IL-1-beta AlphaLISA screen against the NCATS CANVASS Library (AID 1347379); settings: THP-1 LPS/ATP, IL-1B AlphaLISA secretion, 16 h; series mostly up to 57.5 µM;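 also: human THP-1 cells primed with LPS then triggered with ATP; secreted IL-1B measured as AlphaLISA emission at 615 nm; lower signal means less IL-1B release which is the wanted effect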
In short: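 THP-1 cells pretreated 1 hr with compound (up to 57.5 uM final), then stimulated with LPS (250 ng/mL final) and ATP (1.25 mM final). Secreted IL-1B measured by AlphaLISA after 16 hr; glyburide as positive control.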

[15] = qHTS for Antimalaria activity screened against the NCATS CANVASS Library (AID 1347380);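 also: Plasmodium falciparum strain Dd2 asexual parasites grown in red blood cells; nearly all actives have a fitted effect of over 40% in size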; settings: P. falciparum Dd2 growth, SYBR Green fluorescence, 72 h; series mostly up to 28.7 µM
In short: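 Red blood cells infected with P. falciparum Dd2 (2.5% hematocrit final, 0.3% parasitemia) were exposed to compounds in an 11-point qHTS series for 72 hr at 37C under 5% O2 and 5% CO2. Lysis buffer with SYBR Green was then added for 18 hr, and fluorescence was read at 485/535 nm.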

[16] = Inflammasome Signaling qHTS Counterscreen: IL-1-beta AlphaLISA counterscreen against the NCATS CANVASS Library (AID 1347381); settings: Purified IL-1beta AlphaLISA signal interference counterscreen; series mostly up to 57.5 µM;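 also: cell-free check with purified IL-1β in medium and no THP-1 cells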
In short: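 Cell-free interference check: compounds added to medium spiked with 4 pg purified IL-1β. Anti-IL-1β acceptor beads (6 ug/mL) with 0.6 nM biotinylated antibody added for 1 h at RT, then streptavidin donor beads (24 ug/mL) for 30 min in the dark. AlphaLISA read at 680/615 nm.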

[17] = Cytotoxicity qHTS for assessment of Hepg2 cells membrane integrity screened against the NCATS CANVASS Library (AID 1347387); settings: HepG2 LDH release (CytoTox-ONE) fluorescence, 5 h; series mostly up to 46.1 µM
In short: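 HepG2 cells (2000/well) attached overnight, then exposed 5 hr at 37C to compounds in an 11-point series (0.59 nM - 46 uM final). LDH release from damaged membranes read fluorometrically (CytoTox-ONE; 560/590 nm) after 10 min at room temperature.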

[18] = qHTS assay for small molecule disruptors of mitochondrial membrane potential screened against the NCATS CANVASS Library (AID 1347389); settings: HepG2 mitochondrial membrane potential, m-MPI red/green ratio, 1.5 h; series mostly up to 46.1 µM; also: nearly all actives have a fitted effect of over 60% in size
In short: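 HepG2 cells (2,000/well) plated overnight, then exposed to compounds in 11-point qHTS series for 1 h at 37C before 30 min Mito-MPS dye; depolarization read as fall in red aggregate (590 nm) to green monomer (535 nm) fluorescence.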

[19] = Secretion counterscreen for inhibitors of the SERCaMP assay screened against the NCATS CANVASS Library (AID 1347390); settings: SH-SY5Y constitutive GLuc secretion, luminescence, 20 h; series mostly up to 76.6 µM;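 also: light from luciferase secreted into medium read as a measure of general secretion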
In short: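 SH-SY5Y cells expressing constitutively secreted GLuc, 1000 cells/well, attached 4 h at 37C, then exposed to compounds (0.001 - 77 uM, 11-pnt series) for 20 h. Coelenterazine added; luminescence read to flag secretory-pathway interferers.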

[20] = qHTS for activators of Nrf2/ARE signaling pathway screened against the NCATS CANVASS Library (AID 1347391); settings: ARE-bla HepG2, beta-lactamase reporter, 16 h; series mostly up to 46.1 µM; also: nearly all actives have a fitted effect of over 60% in size
In short: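 ARE-bla HepG2 beta-lactamase reporter cells exposed to compounds for 16 h at 37C; CCF4 substrate 2 h, fluorescence at ex 405 nm, em 460/530 nm. Viability by CellTiter-Glo luminescence.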

Measured: outcome

CN1CCC[C@@H]1c1cccnc1
inactive: all assays above
